In PubChem BioAssay AID1347383 (Zoeller Lab, School of Medicine, Boston University, 2020):
Activity calls are given as the source filed them.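 The calls were made as follows: active = cell survival after UV exposure 2 SD above solvent-only control wells at 10 µM, confirmed on one or two repeats; inactive = the rest.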

Experiment: protection of CHO cells from pyrene-fatty acid UV killing, primary screen, phospholipid biosynthesis inhibitor project, ZR-82 cells, Analyticon library, screen 2 (AID 1347383);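 also: survival reflects blocked phospholipid synthesis cutting uptake of the phototoxic fatty acid; compound and fatty acid exposure 3 h then viability read next day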
Details: ZR-82 CHO cells, CellTiter Blue, at 10 µM, peroxisome-deficient CHO-K1 variant, with DGAT-1, DGAT-2 and ACAT inhibitors

Question: For `CC1(C)C=Cc2c(ccc3c2O[C@@H]2COc4cc5c(cc4[C@@]2(O)C3=O)OCO5)O1`, which outcome is on record?
Answer: inactive

Question: For `C[C@]1(C=O)[C@H]2CC[C@]3(C)O[C@@]14C(=O)c1cc(O)ccc1C(=O)C4=C[C@@H]23`, which outcome is on record?
Answer: inactive

Question: For `C=C(C(=O)OC)[C@@H]1CC=C2C=CC(=O)[C@H](C)[C@@]2(C)C1`, which outcome is on record?
Answer: inactive

Question: For `CC/C=C\CC1C(=O)C=CC1(CCCCC1CCC(=O)O1)OC(C)=O` (centres undefined), which outcome is on record?
Answer: inactive

Question: With `C=C(C(=O)O)C1CC(OC(=O)CC(C)CC)C2(C)CCCC(=C)C2C1` (centres undefined) as the compound, how does the outcome read?
Answer: inactive

Question: Which outcome does the source give for `CO[C@@H]1[C@H](O)CC[C@]2(CO2)[C@H]1[C@@]1(C)O[C@@H]1CC=C(C)C` here?
Answer: inactive

Question: Which outcome does the source give for `CCC/C=C\C/C=C\CCCC/C=C\Cc1cc(O)cc(O)c1` here?
Answer: inactive

Question: For `O=C(OCc1ccccc1)c1ccccc1`, which outcome is on record?
Answer: inactive

Question: For `CC1(C)CC2C3OC(O)C4(O)OC(C)(CC34)C2C1` (centres undefined), which outcome is on record?
Answer: inactive

Question: Which outcome does the source give for `COc1cc(O)c2c(=O)c(-c3ccc(O)cc3O[C@@H]3O[C@H](CO)[C@@H](O)[C@H](O)[C@H]3O)coc2c1` here?
Answer: inactive

Question: Which outcome does the source give for `CC1=C2C(=O)O[C@@H](c3ccoc3)[C@]2(C)CCC1=O` here?
Answer: inactive

Question: Which outcome does the source give for `C=C1CC[C@@H](C)[C@](C)(CCc2ccoc2)C/C=C\C=C/1C(=O)O` here?
Answer: inactive

Question: With `O=C(O)CCc1c(O)ccoc1=O` as the compound, how does the outcome read?
Answer: inactive

Question: For `COc1cc(/C=C(/C)C(C)Cc2ccc(O)c(OC)c2)ccc1O` (centres undefined), which outcome is on record?
Answer: inactive

Question: With `CCCCCCC1OC23OC1CCC2CCC(O)C3O` (centres undefined) as the compound, how does the outcome read?
Answer: inactive

Question: For `CC(C)=CCC/C(C)=C/Cc1c(O)c(CC=C(C)C)c2oc3ccc(O)cc3c(=O)c2c1O`, which outcome is on record?
Answer: inactive

Question: Which outcome does the source give for `COC1C(OC(=O)/C=C/C=C/C=C/C=C/C(=O)O)CCC2(CO2)C1C1(C)OC1CC=C(C)C` (centres undefined) here?
Answer: inactive

Question: For `COc1ccc(-c2coc3cc(O[C@@H]4O[C@H](CO)[C@@H](O)[C@H](O)[C@H]4O)ccc3c2=O)cc1`, which outcome is on record?
Answer: inactive

Question: Which outcome does the source give for `C=C1C(=O)O[C@@H]2C[C@H](C)[C@@]3(O)C=C(C(C)=O)C4(CC3C[C@H]12)C(=O)O[C@H]1C[C@@H](C)C(CCC(C)=O)=CC[C@H]14` (some centres undefined) here?
Answer: inactive

Question: With `CC(C)c1ccc2c(c1)CCC1C(C)(C(=O)O)CCCC21C` (centres undefined) as the compound, how does the outcome read?
Answer: inactive

Question: Which outcome does the source give for `C=C1C[C@]23C[C@H]4C5[C@]6(C)CC(=O)C[C@]57C(C2C(O)[C@H]1C(O)C37)N4C6` (some centres undefined) here?
Answer: inactive

Question: With `O=C(Cc1ccccc1)O[C@@H]1[C@@H](O)[C@H](O)[C@@H](CO)O[C@H]1O` as the compound, how does the outcome read?
Answer: inactive

Question: With `C=CC(C)(C)c1cc2cc3c(cc2oc1=O)OC(C(C)(C)OC(C)=O)C3` (centres undefined) as the compound, how does the outcome read?
Answer: inactive

Question: With `C=CCC1=CC(OC)(C(C)Cc2ccc3c(c2)OCO3)C(OC)=CC1=O` (centres undefined) as the compound, how does the outcome read?
Answer: inactive

Question: For `C/C=C/C=C/[C@H]1Cc2cc(O)cc(O)c2O1`, which outcome is on record?
Answer: inactive

Question: With `Cc1coc2c1CC1OC1(C)CCC1OC1(C)C2` (centres undefined) as the compound, how does the outcome read?
Answer: inactive

Question: Which outcome does the source give for `COc1cc(=O)oc(C(C)C(C)O)c1CO` (centres undefined) here?
Answer: inactive

Question: Which outcome does the source give for `COc1cc(O[C@@H]2O[C@H](CO)[C@@H](O)[C@H](O)[C@H]2O)cc(OC)c1OC` here?
Answer: inactive

Question: For `CCC(C)C1NC(=O)C(Cc2ccccc2)NC(=O)C(CCCCCC(=O)C(O)CO)NC(=O)C2CCCCN2C1=O` (centres undefined), which outcome is on record?
Answer: inactive

Question: With `C/C=C/CCc1cc(O)c2c(c1)OC(C)C2CO` (centres undefined) as the compound, how does the outcome read?
Answer: inactive

Question: For `C/C=C(/C(=O)O)N1C(=O)C=C(C)C1=O`, which outcome is on record?
Answer: inactive

Question: With `CC(C)CC(O)C(=O)NC(C)C(=O)NC(CC(C)C)C(=O)NCCCC(=O)O` (centres undefined) as the compound, how does the outcome read?
Answer: inactive

Question: Which outcome does the source give for `COc1cc2c(cc1O)C(=O)CC1C(C)(C)C(=O)CCC21C` (centres undefined) here?
Answer: inactive

Question: With `CC(=O)O[C@H]1C[C@@]2(C)[C@@H](CC[C@H]3[C@@]4(C)C=CC(=O)[C@@H](C)[C@@H]4[C@H](O)C(=O)[C@@]32C)/C1=C(/CCC=C(C)C)C(=O)O` as the compound, how does the outcome read?
Answer: inactive

Question: Which outcome does the source give for `COc1cc(/C=C/c2ccc(O)cc2)cc(OC)c1` here?
Answer: inactive

Question: For `Nc1ccn(C2CC(O)C(CO)O2)c(=O)n1` (centres undefined), which outcome is on record?
Answer: inactive

Question: For `O=C(O)c1cc(O)c2c(c1)C(=O)c1cc(O)cc(O)c1C2=O`, which outcome is on record?
Answer: inactive

Question: For `O=c1[nH]c2ccccc2c(-c2cccc(O)c2)c1O`, which outcome is on record?
Answer: inactive

Question: Which outcome does the source give for `CC[C@H](C)C(=O)O[C@H]1C[C@@H](C)C=C2C=C[C@H](C)[C@H](CC[C@@H]3C[C@@H](O)CC(=O)O3)[C@H]21` here?
Answer: inactive
